TGFb inhibitor – qHTS for Inhibitors of TGF-b. HepG2 CAGA-GFP TGF-b/SMAD3 reporter, GFP fluorescence, 18 h; TGF-beta stimulated, 500 pg/mL final. Potency, µM (highest dose often 46.1 µM), for the others: at the top dose activity, negative = inhibition, actives largely listed as inhibitors. actives 1.2% (n = 410,000); note: % is set by controls: 0 for no effect and ±100 for the full control effect; nearly all actives have a fitted effect of over 65% in size
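Using HEPG2 CAGA-GFP reporter cells at 1000 cells/well, we pinned test compounds, stimulated with recombinant TGF-beta (500 pg/mL final) and measured total well GFP after 18 h.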
HepG2 viability – qHTS for Inhibitors of TGF-b: Cytotox Counterscreen; HepG2 CAGA-GFP viability, ATP luminescence, 18 h; Potency, µM (highest dose often 46.1 µM), for the others: top-dose activity change, negative = cytotoxicity, hits mostly cytotoxic; actives 0.76% (n = 410,000); AID 588856, 2011
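CellTiter-Glo luminescence gave cytotoxicity after 18 hours at 37 degrees C. The cells were HepG2 CAGA-GFP in 1% FBS DMEM, stimulated with 500 pg/mL TGF-beta after compound addition. %Activity was normalised to no-cell wells (complete cell-killing) and DMSO (no toxicity), and curves were fitted and classified.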
ATXN viability – Viability Counterscreen for Primary qHTS for Inhibitors of ATXN expression. S2 cells (HEK-293 line with an ATXN2-luciferase reporter) viability, CellTiter-Fluor protease fluorescence, 24 h. Potency, µM (titrated, usually from 56.7 µM), hits mostly cytotoxic. actives 0.49% (n = 400,000); note: nearly all actives have a fitted effect of over 40% in size
TDP1 cell noCPT – qHTS for Inhibitors of human tyrosyl-DNA phosphodiesterase 1 (TDP1): qHTS in cells in absence of CPT | actives 15% (n = 420,000) | DT40 Tdp1-/- hTDP1 cells, no CPT, ATP luminescence, 48 h | Potency, µM (top dose mostly 46.2 µM), inactives show at the highest dose activity change, negative = growth inhibition, hits mostly inhibitors; note: % is set by controls: 0 for no effect and ±100 for the full control effect; nearly all actives have a fitted effect of over 55% in size
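Compound effects on proliferation are scored in DT40 Tdp1-/-;hTDP1 cells in the absence of CPT. ATP levels (CellTiter-Glo luminescence) are recorded after a ≥48 hr, 37 °C incubation.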
DT40 TDP1 CPT – qHTS for Inhibitors of human tyrosyl-DNA phosphodiesterase 1 (TDP1): qHTS in cells in presence of CPT; chicken DT40 Tdp1-/-;hTDP1 cells + 20 nM CPT, ATP luminescence, 48 h; Potency, µM (top dose mostly 46.2 µM), inactives show top-dose activity change, negative = growth inhibition, actives largely listed as inhibitors; actives 12% (n = 420,000); AID 686979, 2013; note: % is set by controls: 0 for no effect and ±100 for the full control effect; nearly all actives have a fitted effect of over 55% in size
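Chicken DT40 Tdp1-/- cells stably complemented with human TDP1 were seeded at 400 cells/well in medium containing 20 nM camptothecin, exposed to pin-transferred compounds, and grown at 37 °C for at least 48 hr. Viability was read as ATP luminescence.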
ATXN2 expr inh – Primary qHTS for Inhibitors of ATXN expression; AID 1745845, 2022; Potency, µM (doses to about 57 µM), inactives show at the top dose activity change, negative = inhibition, most hits filed as inhibitors; actives 0.72% (n = 360,000); HEK-293 ATXN2-luciferase reporter, luminescence, 24 h; note: % is set by controls: 0 for no effect and ±100 for the full control effect; nearly all actives have a fitted effect of over 55% in size
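ATXN2-luciferase reporter cells (luciferase flanked by upstream and downstream ATXN2 gene portions) were treated 24 h at 37 °C with compounds at up to 57 uM. SteadyGlo luminescence gave expression; GF-AFC fluorescence gave viability.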
Active calls of the source: *; i = inactive; u = inconclusive; x = no result shown; ! = not confirmed by another sample; [ ] = another dose, or the depositor's remark. Hits are enriched below; roughly 17% of the tested compounds scored in any of these assays. Calls come from the whole dose curve; as a rule, active = well fitted curve in the direction sought with a large enough effect; inconclusive = small, poorly fitted or top-dose-only effect, or another doubt; inactive = no such curve, though single readings can be large; an effect the other way counts as inactive or inconclusive. Potency is the fitted concentration of half-maximal effect.

SMILES	TGFb inhibitor	HepG2 viability	ATXN viability	TDP1 cell noCPT	DT40 TDP1 CPT	ATXN2 expr inh
Cc1ccccc1NC(=O)N1CCCC(c2nc(-c3ccc(C(C)C)cc3)no2)C1 (stereo unspecified)	-29%	-16%	u	35µM*	16µM*	-24%
COc1ccc(Cc2c(-c3ccc(C)cc3)nc3cc(C)c(Br)c(C)n23)c(C)c1	-5%	-17%	i	u	2.3µM*	52%
COCCCNc1nc2c(c(=O)n(Cc3ccc(F)cc3)c(=O)n2C)n1C	5%	7%	i	-4%	-5%	-3%
CCCc1nc(-c2ccccc2)c(-c2ccc(OC)c(OC)c2)c(=O)[nH]1	-2%	3%	i	-18%	-36%	0%
CCC(=O)N1CCc2cc(S(=O)(=O)NCCC(=O)N3CCN(c4cccc(C)c4)C(C)C3)ccc21 (stereo unspecified)	u	-25%	i	9.2µM*	21µM*	x
COc1ccc(-n2nc(C(=O)NCC(=O)N3CCN(c4ccc(F)cc4)CC3)c3ccccc3c2=O)c(OC)c1	0%	-2%	u	u	21µM*	5%
O=C1CC(N(Cc2cccs2)C(=O)Nc2ccccc2)C(=O)N1c1ccc(Cl)cc1 (stereo unspecified)	-11%	-17%	i	-27%	-6%	-16%
Cc1occc1C(=O)N1CCCC(CCC(=O)NCc2ccc(F)c(F)c2)C1 (stereo unspecified)	0%	-22%	i	21µM*	u	-13%
Oc1c(N=NC(=S)Nc2ccccc2F)c2ccccc2n1Cc1cccc(Cl)c1	-9%	-8%	i	6.5µM*	6.5µM*	-10%[11.3 µM]
Cc1cc(/C=N/n2cnnc2)c(C)n1-c1ccc(OCc2ccc(Cl)cc2Cl)cc1	8.9µM*	-74%	i	5.8µM*	7.3µM*	16µM*
COc1ccc(NC(=O)CN2C(=O)COc3ccc(S(=O)(=O)Nc4ccccc4)cc32)cc1	u	-7%	u	-15%	-26%	14%
CCOc1ccc2c(c1)C(C)=CC(C)(C)N2S(=O)(=O)c1ccc(NC(C)=O)cc1	u	-5%	i	1.3µM*	1µM*	x
COc1ccc(O)c(CN2CCCN(c3nc(C)c4cc(C)c(C)cc4n3)CC2)c1	x	x	i	-14%	-1%[9.04 µM]	x
Cc1ccc(NC(=O)C(Cc2ccccc2)n2cccc2)cc1C (stereo unspecified)	-46%	-38%	x	16µM*	12µM*	x
Cc1ccc(C)c(NC(=O)C2C3CCCC2C3c2ccccc2)c1 (stereo unspecified)	12%	-10%	i	-16%	u	-12%
CCN(CC)S(=O)(=O)c1cccc(C(=O)Nc2sc3c(c2C#N)CCC(C)C3)c1 (stereo unspecified)	-19%	-13%	i	u	-27%	9%
O=C1NC(c2ccccc2)(c2ccccc2)C(=O)N1COP(=O)(O)O	x	x	i	x	x	8%
COc1ccc(C(c2nnnn2C2CCCCC2)N2CCN(c3ccc(OC)cc3)CC2)cc1 (stereo unspecified)	-30%	0%	u	16µM*	23µM*	-24%
CC1CCCN(CCCNC(=O)c2ccc3c(c2)N(Cc2ccccc2F)C(=O)c2ccccc2S3(=O)=O)C1 (stereo unspecified)	u	11µM*!	u	15µM*	23µM*	u
COc1ccccc1CNS(=O)(=O)c1ccc2c(c1)CC(C)N2C(C)=O (stereo unspecified)	1%	-10%	i	18µM*	u	1%
CCOC(=O)N1CCN(S(=O)(=O)c2cc(Br)cc3c2N(C(C)=O)C(C)C3)CC1 (stereo unspecified)	2%	-12%	i	-18%	-18%	3%
